Measured values published in PubChem BioAssay (NCI).
The panel holds about 83,000 compounds, 20% with a hit somewhere; the sample as a whole holds those more often.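 For each line, cells grew in 96-well plates with the test compound present at a single concentration for 48 hours.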 The source made the active and inactive calls. How the source made its calls: active means growth percent below 10; inactive means the rest.

Experiments:
Test in all cases: NCI-60 one-dose screen, 48 h (100 = growth as untreated, 0 = no growth, -100 = all killed)
Conditions in all cases: 10 µM unless noted
DU-145 prostate = tested on: DU-145 prostate
K-562 leukemia = tested on: K-562 leukemia
MALME-3M melanoma = tested on: MALME-3M melanoma
MDA-MB-231 breast = tested on: MDA-MB-231 breast
RXF 393 renal = tested on: RXF 393 renal
SF-268 CNS = tested on: SF-268 CNS
SF-295 CNS = tested on: SF-295 CNS
SF-539 CNS = tested on: SF-539 CNS
UACC-257 melanoma = tested on: UACC-257 melanoma
M14 melanoma = tested on: M14 melanoma
HCT-15 colon = tested on: HCT-15 colon
HT29 colon = tested on: HT29 colon
SNB-75 CNS = tested on: SNB-75 CNS
SNB-19 CNS = tested on: SNB-19 CNS
U251 CNS = tested on: U251 CNS
PC-3 prostate = tested on: PC-3 prostate
SK-MEL-5 melanoma = tested on: SK-MEL-5 melanoma
UACC-62 melanoma = tested on: UACC-62 melanoma
LOX IMVI melanoma = tested on: LOX IMVI melanoma
SK-MEL-28 melanoma = tested on: SK-MEL-28 melanoma

Measured: growth

CCCc1cc2cc(-n3nc(CC)c4c3CC(C)(C)CC4=O)cc(NC3CCC(O)CC3)c2c(=O)[nH]1 (stereo not given)
active: MALME-3M melanoma 8.74% | MDA-MB-231 breast 7.65% | RXF 393 renal -15.8% | SF-539 CNS 4.55% | HT29 colon 7.9% | SNB-75 CNS -6.85%
inactive: DU-145 prostate 40.2% | K-562 leukemia 10.9% | SF-268 CNS 49.3% | SF-295 CNS 28.5% | UACC-257 melanoma 29.1% | M14 melanoma 27.2% | HCT-15 colon 17% | SNB-19 CNS 30.6% | U251 CNS 27.8% | PC-3 prostate 32.8% | SK-MEL-5 melanoma 14.1% | UACC-62 melanoma 26.6% | LOX IMVI melanoma 23.7% | SK-MEL-28 melanoma 40.8%

O=C1[C@H]2Cc3c([nH]c4ccccc34)[C@H](c3ccc(Cl)cc3)N2C(=O)CN1C1CCN(CC2CCCCC2)CC1
inactive: DU-145 prostate 74.6% | MALME-3M melanoma 45.8% | MDA-MB-231 breast 87% | RXF 393 renal 45.8% | SF-268 CNS 60.2% | SF-295 CNS 97.4% | SF-539 CNS 66.2% | UACC-257 melanoma 75.1% | HCT-15 colon 28.6% | SNB-75 CNS 41.4% | SNB-19 CNS 76% | U251 CNS 49.2% | PC-3 prostate 52.9% | SK-MEL-5 melanoma 37.8% | UACC-62 melanoma 93.4% | SK-MEL-28 melanoma 83.2%
active: K-562 leukemia 6.81% | M14 melanoma -56% | HT29 colon -21.9% | LOX IMVI melanoma -79.5%

COc1ccc(/C=N/NC(=O)c2c(N)nn(C)c2Nc2ccccc2)cc1
active: SF-295 CNS 9.85%
inactive: DU-145 prostate 76.3% | K-562 leukemia 19.2% | MALME-3M melanoma 44.7% | MDA-MB-231 breast 65.1% | RXF 393 renal 37.3% | SF-268 CNS 58.6% | SF-539 CNS 40.2% | UACC-257 melanoma 56.4% | M14 melanoma 13% | HCT-15 colon 19.1% | HT29 colon 18.6% | SNB-75 CNS 35.1% | SNB-19 CNS 36.8% | U251 CNS 33.3% | PC-3 prostate 55.9% | SK-MEL-5 melanoma 57.2% | UACC-62 melanoma 23.7% | LOX IMVI melanoma 18.9% | SK-MEL-28 melanoma 57.5%

CC1=C(SCC(=O)OCCCCCC(C)C)C(=O)c2ccccc2C1=O
inactive: DU-145 prostate 109% | K-562 leukemia 81.1% | MALME-3M melanoma 116% | MDA-MB-231 breast 83.5% | RXF 393 renal 94.2% | SF-268 CNS 96.4% | SF-295 CNS 101% | SF-539 CNS 88.8% | UACC-257 melanoma 104% | M14 melanoma 96.8% | HCT-15 colon 89.3% | HT29 colon 106% | SNB-75 CNS 91.1% | SNB-19 CNS 91.1% | U251 CNS 92% | PC-3 prostate 68.8% | SK-MEL-5 melanoma 91.8% | UACC-62 melanoma 86.2% | LOX IMVI melanoma 93.2% | SK-MEL-28 melanoma 110%

COC(=O)CCCNCCCn1ccc2cc(NCc3cccc(-c4ccccc4)c3C)ccc21
inactive: DU-145 prostate 86.2% | MALME-3M melanoma 75.2% | MDA-MB-231 breast 68.3% | RXF 393 renal 71.9% | SF-268 CNS 82.9% | SF-295 CNS 64.5% | SF-539 CNS 77.8% | UACC-257 melanoma 81.6% | M14 melanoma 68.1% | HCT-15 colon 55.5% | HT29 colon 90.7% | SNB-75 CNS 68.9% | SNB-19 CNS 82.4% | U251 CNS 64.8% | PC-3 prostate 58.4% | SK-MEL-5 melanoma 92.8% | UACC-62 melanoma 83.4% | SK-MEL-28 melanoma 75.9%
active: K-562 leukemia -1.36% | LOX IMVI melanoma 4.91%

O=C(CCCCCCNC(=O)c1csc(Br)n1)NO
active: MALME-3M melanoma 8.89% | RXF 393 renal 3.36%
inactive: DU-145 prostate 26.7% | K-562 leukemia 13.8% | MDA-MB-231 breast 50.2% | SF-268 CNS 69.4% | SF-295 CNS 52% | SF-539 CNS 36.7% | UACC-257 melanoma 18.4% | M14 melanoma 29.4% | HCT-15 colon 60.5% | HT29 colon 17.2% | SNB-75 CNS 19.4% | SNB-19 CNS 59.7% | U251 CNS 49.3% | PC-3 prostate 47.4% | SK-MEL-5 melanoma 17.7% | UACC-62 melanoma 14.4% | LOX IMVI melanoma 13.8% | SK-MEL-28 melanoma 29.3%

CC1=C(C)C(=O)C(Nc2cccc(C(F)(F)F)c2)=C(Br)C1=O
inactive: DU-145 prostate 105% | MALME-3M melanoma 101% | MDA-MB-231 breast 69.2% | RXF 393 renal 105% | SF-268 CNS 97.7% | SF-295 CNS 106% | SF-539 CNS 96% | UACC-257 melanoma 88.1% | M14 melanoma 99% | HCT-15 colon 82.7% | HT29 colon 106% | SNB-75 CNS 62.2% | SNB-19 CNS 91.1% | U251 CNS 87.4% | PC-3 prostate 71% | SK-MEL-5 melanoma 81.3% | UACC-62 melanoma 80.8% | SK-MEL-28 melanoma 105%
active: K-562 leukemia -17.9% | LOX IMVI melanoma 6.64%

CNC(=O)c1cc(-n2ccc3cc(NC(=O)Nc4ccc(N5CCN(C)CC5)c(C(F)(F)F)c4)ccc32)ccn1
active: K-562 leukemia -53.3% | MALME-3M melanoma 2.37% | RXF 393 renal -27.7% | SF-295 CNS -47.2% | SF-539 CNS 1.48% | HT29 colon 0.845% | LOX IMVI melanoma -72.8% | SK-MEL-28 melanoma -85.6%
inactive: DU-145 prostate 86.5% | MDA-MB-231 breast 61.5% | SF-268 CNS 83.4% | UACC-257 melanoma 72.2% | M14 melanoma 59% | HCT-15 colon 23.8% | SNB-75 CNS 56.3% | SNB-19 CNS 83.1% | U251 CNS 46.6% | PC-3 prostate 60.8% | SK-MEL-5 melanoma 79% | UACC-62 melanoma 98.7%
